Assay results reported in PubChem BioAssay (NCI).
Compounds without any hit were thinned out: in the full panel of roughly 83,000, 20% have a hit.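 96-well plates, one dose, 48 hours. Percent growth reported; active if below 10.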 Values without a mark were called inactive. Calls of active or inactive are those of the source.

test system: MOLT-4 leukemia; assay: NCI-60 one-dose screen, 48 h (100 = growth as untreated, 0 = no growth, -100 = all killed); conditions: 10 µM unless noted

Row | SMILES | growth
1 | COc1ccc(-c2cc(-c3nnc(SC/C(=N\O)c4ccccc4)n3-c3ccccc3)c3ccccc3n2)cc1 | 98.4%
2 | Cc1cc2c(cc1C)N(C(=O)CCl)CCN2C(=O)CCl | 1.2% (active)
3 | COc1cc(-c2nc3ccccc3s2)ccc1OCc1nc2n(n1)S(=O)(=O)c1ccccc1N2C | 89.1%
4 | O=C(Cn1c2ccccc2c2ccncc21)N/N=C\c1ccc2ccccc2c1 | 41.7%
5 | COc1cc2ncnc(Oc3ccc(NC(=O)Nc4ccc(CN5CCOCC5)c(C(F)(F)F)c4)c4ccccc34)c2cc1OC | -20.7% (active)
6 | COc1cc(NC(C)CCCN2C(=O)c3ccccc3C2=O)c2nccc(C)c2c1OC (centres undefined) | -44.2% (active)
7 | Cc1ccc2c(c1)Nc1ccc(C)cc1C2(C)C | 73.4%
8 | Cc1ccc(-c2cc(-c3nnc(SCC(=O)c4ccccc4)o3)c3ccccc3n2)cc1 | 95.2%
9 | COc1ccccc1N1CCN(CC(O)COc2c(Br)c(Br)c(Br)c3c2OC(C)(C)C3)CC1 (centres undefined) | -36.7% (active)
10 | Fc1ccc(/C=N/n2c(-c3cc(Cl)cc(Cl)c3Cl)nn(CNc3ccc(Cl)nn3)c2=S)cc1 | 75.1%
11 | Nc1nc(Nc2ccc(OCc3cccc(F)c3)cc2)c2c(n1)[nH]c1ccc(O)cc12 | -28% (active)
12 | N#CC(C#N)=C(C#N)c1c[nH]c2ccccc12 | 75.7%
13 | FC(F)(F)c1cn(CC2CNC2)c2ncnc(Cl)c12 | 89.9%
14 | Cc1cc(N2CCOCC2)nc(N(CCNc2ccnc3cc(Cl)ccc23)Cc2ccco2)n1 | 5.1% (active)
